Compounds with a hit are over-represented: about 2.1% of the library has one in this group of screens.
NFkB transloc pot – enhances IL-1B driven NFkB nuclear translocation | HUVEC IL-1B NFkB p65 nuclear translocation imaging | activation, % at 2 µM | 94,000 tested, 0.3% active | AID 819;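 active means activation above 40%, about the mean plus 3 SD, also judged a hit on visual image review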;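 further: percent activation is computed from the nuclear over cytoplasmic p65 intensity ratio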
PLAP act – activators of human placental alkaline phosphatase. purified PLAP enzyme, luminescent substrate read-out; hits give high values. 96,000 tested, 1.2% active. activation fold at 20 µM; in the data active means activation fold above about 2
IL1B NFkB inh – blocks IL-1B driven NFkB nuclear translocation in HUVEC cells | inhibition, % at 2 µM | 94,000 tested, 0.43% active | HUVEC IL-1B NFkB p65 nuclear translocation imaging;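 active means inhibition above about 30% together with a positive call from visual inspection of the well image, limit read from the data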;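 further: nuclear over cytoplasmic p65 intensity ratio measured by imaging; 0% = IL-1B stimulated DMSO wells and 100% = unstimulated DMSO wells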
IL1B cytotox – HUVEC cytotoxicity counter-screen, IL-1B stimulated; 94,000 tested, 0.41% active; HUVEC cell count loss, Hoechst imaging; cell count reduction, % at 2 µM;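 active means cell count reduction more than 3 SD above the screen-wide mean, cut at about 70% in these data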;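 further: normalized per plate to untreated control cells as the no-loss baseline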
TNAP act mid DEA – activators of human TNAP at intermediate phosphate acceptor. P05186. purified TNAP, CDP-star luminescence, 100 mM DEA, 30 min; hits give high values; scale: 0 levamisole-inhibited, 1 vehicle-only enzyme. activation factor at 20 µM. 64,000 tested, under 10 active. AID 813;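 active means activation factor of at least 2 at 20 µM, relative to controls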
Target sequence (P05186 whole entry, looked up): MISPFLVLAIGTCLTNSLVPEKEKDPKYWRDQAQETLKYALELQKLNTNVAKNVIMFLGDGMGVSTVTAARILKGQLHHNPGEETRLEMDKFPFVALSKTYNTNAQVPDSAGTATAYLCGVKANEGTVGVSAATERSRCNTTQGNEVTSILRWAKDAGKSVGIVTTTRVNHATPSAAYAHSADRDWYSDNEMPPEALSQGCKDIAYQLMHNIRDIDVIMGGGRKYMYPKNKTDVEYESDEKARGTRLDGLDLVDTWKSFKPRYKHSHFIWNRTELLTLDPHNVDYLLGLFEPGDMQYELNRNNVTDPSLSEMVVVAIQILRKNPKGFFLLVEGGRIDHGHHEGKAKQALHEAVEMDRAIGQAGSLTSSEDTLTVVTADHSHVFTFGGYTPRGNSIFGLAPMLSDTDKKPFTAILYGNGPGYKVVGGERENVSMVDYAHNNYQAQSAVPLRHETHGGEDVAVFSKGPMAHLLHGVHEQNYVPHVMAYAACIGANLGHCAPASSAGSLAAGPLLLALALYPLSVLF
Numbers without * were called inactive.

`O=C(CN1CCCCCC1)N1c2ccccc2C=Cc2ccccc21` gave NFkB transloc pot -31, PLAP act 1.7, IL1B NFkB inh 31* and IL1B cytotox 3.
`Cc1cc2nc(C)n(CCCNC(=O)Nc3cccc4ccccc34)c2cc1C` gave NFkB transloc pot -13, IL1B NFkB inh 13 and IL1B cytotox 13.
For N#CC1(Cc2ccc(Cl)cc2)c2ccccc2C=CN1C(=O)c1ccccc1 (configuration not stated) the results were NFkB transloc pot -27, PLAP act 1.1, IL1B NFkB inh 27 and IL1B cytotox -9.
Screening COc1ccc(OCCCc2c(C)n[nH]c2C)cc1 returned NFkB transloc pot 3, PLAP act 2.3*, IL1B NFkB inh -3 and IL1B cytotox 9.
Screening COc1ccc(-c2n[nH]c(C(F)(F)F)c2-c2cc3ccccc3o2)c(O)c1 returned NFkB transloc pot -18, PLAP act 2*, IL1B NFkB inh 18, IL1B cytotox 14 and TNAP act mid DEA 1.3.
For CN1CC(=O)N/C1=N\C(=O)Nc1ccc2c(c1)N(C)C(=O)CS2 the results were NFkB transloc pot -8, PLAP act 2.8*, IL1B NFkB inh 8, IL1B cytotox -13 and TNAP act mid DEA 1.1.
For Cc1cccc(-n2c(SCc3cc(=O)n4c(C)cccc4n3)nc3[nH]ncc3c2=O)c1 the results were PLAP act 2.8*.
`Cc1oc(-c2ccccc2)nc1C(=O)Nc1nccs1` gave NFkB transloc pot 3, PLAP act 2*, IL1B NFkB inh -3, IL1B cytotox 8 and TNAP act mid DEA 0.9.
Screening Cc1ccc(CN2CCN(C(=O)C3CCCO3)CC2)cc1 (configuration not stated) returned NFkB transloc pot -2, PLAP act 1.3, IL1B NFkB inh 2, IL1B cytotox -11 and TNAP act mid DEA 0.9.
For Cc1cc(OC(=O)c2ccc(S(=O)(=O)N(C)C)cc2)cc(=O)o1 the results were NFkB transloc pot 14, PLAP act 0.9, IL1B NFkB inh -14, IL1B cytotox 5 and TNAP act mid DEA 1.
`COc1ccc2nc(SCC(=O)Nc3ccccc3C#N)[nH]c2c1` gave NFkB transloc pot -15, PLAP act 2.1*, IL1B NFkB inh 15, IL1B cytotox 24 and TNAP act mid DEA 1.1.
Screening O=C(CN1CCN(C(c2ccccc2)c2ccccc2)CC1)NC(=O)NCc1ccco1 returned NFkB transloc pot -15, PLAP act 1.3, IL1B NFkB inh 15, IL1B cytotox 6 and TNAP act mid DEA 0.9.
For CCOc1cc(CNCc2ccccn2)ccc1OCC(=O)NC1CCCCC1 the results were NFkB transloc pot -16, PLAP act 2*, IL1B NFkB inh 16 and IL1B cytotox -5.
For Cc1nn(CCc2n[nH]c(=S)n2-c2cccc(Cl)c2)c(C)c1[N+](=O)[O-] the results were NFkB transloc pot 1, PLAP act 2.2*, IL1B NFkB inh -1 and IL1B cytotox -1.
O=[N+]([O-])c1ccc(-c2nnc(CSc3nc(-c4ccccc4)nc4ccc(F)cc34)o2)cc1 was read as NFkB transloc pot inconclusive, IL1B NFkB inh -52 and IL1B cytotox -60.
Screening COc1ccccc1N(C)S(=O)(=O)c1ccc(C(=O)OCC(=O)NCc2ccco2)cc1 returned NFkB transloc pot 11, PLAP act 1.1, IL1B NFkB inh -11, IL1B cytotox 31 and TNAP act mid DEA 0.9.
Screening Cc1noc(C)c1CSc1nc2[nH]ncc2c(=O)n1-c1ccccc1 returned NFkB transloc pot 7, IL1B NFkB inh -7 and IL1B cytotox -35.
Screening Cc1ccc(OCC(=O)Nc2sc3c(c2C#N)CCC3)cc1 returned NFkB transloc pot 59*, PLAP act 1.1, IL1B NFkB inh -59 and IL1B cytotox 25.
`c1ccc(-c2nc3c4ccccc4nc(N4CCN(c5ccccn5)CC4)n3n2)cc1` gave TNAP act mid DEA 0.9.
Screening CCOCc1cn(CC(=O)c2ccc([N+](=O)[O-])cc2)c(C)nc1=N returned NFkB transloc pot -6, PLAP act 0.7, IL1B NFkB inh 6 and IL1B cytotox -8.
`CCOC(=O)c1cnn(-c2ccc(Cl)cc2)c1C1CCN(C(=O)OC(C)(C)C)CC1` gave PLAP act 2.3*.
CC1(C)C(N(O)C(=O)Nc2ccc(Cl)cc2)N(c2ccc(Cl)cc2)C(=O)N1CC(=O)NN (configuration not stated) was read as NFkB transloc pot 20, PLAP act 2*, IL1B NFkB inh -20 and IL1B cytotox -10.
